In ChEMBL document CHEMBL2218924, “A broad activity screen in support of a chemogenomic map for kinase signalling research and drug discovery” (Biochem J, 2013) one finds residual activity data, which are given here for 17 compounds.

The structures appear in SMILES notation.

In general, residual activity refers to the signal under treatment as a percentage of the control signal.

The experiment deals with T1, Tyrosine-protein kinase receptor TYRO3 (Homo sapiens) (UniProt Q06418).
T1 sequence (whole entry): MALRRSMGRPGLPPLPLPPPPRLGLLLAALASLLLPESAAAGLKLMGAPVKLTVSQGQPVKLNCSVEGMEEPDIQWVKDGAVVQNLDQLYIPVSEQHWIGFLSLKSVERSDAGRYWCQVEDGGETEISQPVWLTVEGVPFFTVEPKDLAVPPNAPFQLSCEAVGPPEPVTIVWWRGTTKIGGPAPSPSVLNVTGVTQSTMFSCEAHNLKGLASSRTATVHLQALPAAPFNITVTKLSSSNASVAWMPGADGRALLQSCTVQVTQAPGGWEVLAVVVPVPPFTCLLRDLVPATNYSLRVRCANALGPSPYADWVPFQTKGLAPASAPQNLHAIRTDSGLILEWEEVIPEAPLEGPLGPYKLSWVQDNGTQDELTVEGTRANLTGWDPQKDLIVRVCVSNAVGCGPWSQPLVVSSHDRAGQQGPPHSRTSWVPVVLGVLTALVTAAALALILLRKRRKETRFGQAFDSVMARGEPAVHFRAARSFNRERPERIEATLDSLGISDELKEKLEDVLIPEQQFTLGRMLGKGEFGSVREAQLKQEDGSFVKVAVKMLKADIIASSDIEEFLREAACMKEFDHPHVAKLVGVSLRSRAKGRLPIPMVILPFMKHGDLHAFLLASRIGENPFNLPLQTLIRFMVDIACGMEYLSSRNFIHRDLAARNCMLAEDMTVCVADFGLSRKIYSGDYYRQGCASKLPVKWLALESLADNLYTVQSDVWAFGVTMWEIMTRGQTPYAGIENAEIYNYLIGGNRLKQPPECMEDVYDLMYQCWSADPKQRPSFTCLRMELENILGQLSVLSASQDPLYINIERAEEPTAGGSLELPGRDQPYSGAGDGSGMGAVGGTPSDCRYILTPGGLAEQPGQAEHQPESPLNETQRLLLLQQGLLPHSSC
The following applies: at 10 µM.
On to `N#CCCc1ccc2c(c1)-c1[nH]c3ccc([N+](=O)[O-])cc3c1CC(=O)N2`, for which the residual activity was 59%.

As to `CC#CC(=O)Nc1cc2c(Nc3ccc(F)c(Cl)c3)ncnc2cn1`, the residual activity turned out to be 82%.

As to `O=C1Nc2ccccc2/C1=C1/Nc2ccccc2/C1=N\OCCC(O)CO` (configuration not stated), the residual activity stood at 46%.

Regarding `c1ccc(-c2n[nH]c3c2oc2ccccc23)cc1`, the residual activity came to 62%.

`Cc1cncc2cccc(S(=O)(=O)N3CCCN(C(=O)CN)C[C@H]3C)c12`: the residual activity was 95%.

Turning to `C[C@@H](N)[C@H]1CC[C@H](C(=O)Nc2ccncc2)CC1`, the residual activity was determined as 124%.

For `CO[C@H]1[C@@H](OC)C[C@H](C)[C@@H](OC)C2=CC(=O)C=C(NC(=O)/C(C)=C/C=C/[C@H](OC)[C@@H](OC(N)=O)/C(C)=C/[C@@H]1C)C2=O`, the residual activity worked out at 101%.

Regarding `Oc1ccc(Nc2nc(-c3ccc(Cl)cc3)cs2)cc1`, the residual activity amounted to 96%.

With `COc1cc2ncnc(Nc3ccc(Oc4ccccc4)cc3)c2cc1OC`, the residual activity was determined as 7%.

In the case of `COc1cc2ncc(-c3ccccc3)nc2cc1OC`, the residual activity turned out to be 98%.

`Cc1cc(Nc2nc(-c3ccccc3)nc3ccccc23)n[nH]1`: the residual activity was 53%.

For the compound `Nc1n[nH]c2nnc(-c3c(-c4ccccc4)nn4ccccc34)cc12`, the residual activity was 99%.

Take `Ic1cccc(CSc2nnc(-c3ccncc3)o2)c1`: the residual activity is 94%.

In the case of `Cn1nc2c3c(cccc31)C(=O)c1ccccc1-2`, the residual activity was determined as 97%.

Regarding `O=c1c2ccccc2[nH]c(=S)n1CCN1CCC(=C(c2ccc(F)cc2)c2ccc(F)cc2)CC1`, the residual activity is 102%.

For the compound `Cc1ccc(NC2=CC(=O)c3sc(C)nc3C2=O)cc1`, the residual activity was found to be 101%.

Consider `COc1cc2ncnc(N3CCN(C(=O)Nc4ccc(Oc5ccccc5)cc4)CC3)c2cc1OC`, for which the residual activity is 95%.
